PubChem BioAssay (NCI)
Compounds without any hit were thinned out: in the full panel of roughly 83,000, 20% have a hit.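 Each cell line was grown in a 96-well plate and treated with one concentration of compound for 48 hours. Values below 10 were considered active.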 Activity calls are given as the source filed them.

What was measured:
Assay in all cases: NCI-60 one-dose screen, 48 h (100 = growth as untreated, 0 = no growth, -100 = all killed)
DU-145 prostate = conditions: 10 µM unless noted
K-562 leukemia = conditions: 10 µM unless noted
MALME-3M melanoma = conditions: 10 µM unless noted
MDA-MB-231 breast = conditions: 10 µM unless noted
RXF 393 renal = conditions: 10 µM unless noted
SF-268 CNS = conditions: 10 µM unless noted
SF-295 CNS = conditions: 10 µM unless noted
SF-539 CNS = conditions: 10 µM unless noted
UACC-257 melanoma = conditions: 10 µM
M14 melanoma = conditions: 10 µM unless noted
HCT-15 colon = conditions: 10 µM unless noted
HT29 colon = conditions: 10 µM unless noted
SNB-75 CNS = conditions: 10 µM unless noted
SNB-19 CNS = conditions: 10 µM unless noted
U251 CNS = conditions: 10 µM unless noted
PC-3 prostate = conditions: 10 µM unless noted
SK-MEL-5 melanoma = conditions: 10 µM unless noted
UACC-62 melanoma = conditions: 10 µM unless noted
LOX IMVI melanoma = conditions: 10 µM unless noted
SK-MEL-28 melanoma = conditions: 10 µM unless noted

Measured: growth

Cc1cn(-c2cc(NC(=O)c3cncc(C#Cc4cnc5ccc(O[C@H]6CCOC6)nn45)c3)cc(C(F)(F)F)c2)cn1
inactive: DU-145 prostate 91.8% | K-562 leukemia 12.9% | MALME-3M melanoma 52.7% | MDA-MB-231 breast 47.7% | RXF 393 renal 60.4% | SF-268 CNS 94.7% | SF-295 CNS 96.8% | SF-539 CNS 59.3% | UACC-257 melanoma 97.1% | M14 melanoma 57.7% | HCT-15 colon 82.8% | HT29 colon 69% | SNB-75 CNS 92.9% | SNB-19 CNS 117% | U251 CNS 105% | PC-3 prostate 96.5% | SK-MEL-5 melanoma 70.6% | UACC-62 melanoma 70.6% | LOX IMVI melanoma 62.6% | SK-MEL-28 melanoma 76.3%

O=S(=O)(Nc1ccc(C2CC2)cc1)c1ccc(-c2cnc(C3CC3)o2)cc1
inactive: DU-145 prostate 88.5% | K-562 leukemia 15.7% | MALME-3M melanoma 66.6% | MDA-MB-231 breast 72.5% | RXF 393 renal 74.6% | SF-268 CNS 78% | SF-295 CNS 49.4% | SF-539 CNS 62.9% | UACC-257 melanoma 79.8% | M14 melanoma 53.6% | HCT-15 colon 39.9% | HT29 colon 38.4% | SNB-75 CNS 53.8% | SNB-19 CNS 73.7% | U251 CNS 68.7% | PC-3 prostate 63.1% | SK-MEL-5 melanoma 74.7% | UACC-62 melanoma 48.5% | LOX IMVI melanoma 55.7% | SK-MEL-28 melanoma 73.2%

C[C@@H]1C[C@H]2C(=O)OCC(NC(=O)[C@H](Cc3cc(F)cc(F)c3)NC(=O)Nc3ccc(Cl)cc3F)C(=O)N3CCC[C@H]3C(=O)N3CCCC[C@H]3C(=O)N[C@@H](C)C(=O)N2C1 (stereo not given in full)
active: RXF 393 renal -12.6% | SF-295 CNS 8.11% | SK-MEL-5 melanoma -12.3% | LOX IMVI melanoma 4.29%
inactive: DU-145 prostate 24.7% | K-562 leukemia 19.3% | MALME-3M melanoma 35.9% | MDA-MB-231 breast 27.3% | SF-268 CNS 29.8% | SF-539 CNS 32.1% | UACC-257 melanoma 17.2% | M14 melanoma 19% | HCT-15 colon 11.1% | HT29 colon 15.6% | SNB-75 CNS 46.8% | SNB-19 CNS 24.4% | U251 CNS 28.8% | PC-3 prostate 17.3% | UACC-62 melanoma 26.7% | SK-MEL-28 melanoma 39.7%

O=C1Nc2cc(OC(F)(F)F)ccc2Oc2ccc(-c3ccnc(N4CC[C@H](O)C4)c3)cc21
inactive: MALME-3M melanoma 39.4% | MDA-MB-231 breast 17.2% | SF-268 CNS 19.1% | UACC-257 melanoma 72% | SNB-19 CNS 35.9% | PC-3 prostate 15% | UACC-62 melanoma 28.8% | SK-MEL-28 melanoma 24.6%
active: DU-145 prostate -39.1% | K-562 leukemia 5.41% | RXF 393 renal -10% | SF-295 CNS 3.93% | SF-539 CNS -28.7% | M14 melanoma -1.7% | HCT-15 colon -30.6% | HT29 colon -58.7% | SNB-75 CNS -6% | U251 CNS 4.76% | SK-MEL-5 melanoma -58.4% | LOX IMVI melanoma 3.23%

Cc1ccc(-c2cc3nc(C(Cl)Cl)nc(-c4ccccc4)n3n2)cc1
inactive: K-562 leukemia 90.4% | MALME-3M melanoma 122% | MDA-MB-231 breast 79.7% | RXF 393 renal 70.4% | SF-268 CNS 89% | SF-295 CNS 79.8% | SF-539 CNS 90.8% | UACC-257 melanoma 112% | M14 melanoma 112% | HCT-15 colon 75.6% | HT29 colon 74.9% | SNB-75 CNS 99.3% | SNB-19 CNS 74.1% | U251 CNS 66.8% | PC-3 prostate 79.3% | SK-MEL-5 melanoma 92.2% | UACC-62 melanoma 91.9% | LOX IMVI melanoma 109% | SK-MEL-28 melanoma 101%
active: DU-145 prostate 2.08%

CCNC(=O)Oc1ccc(/C(=C(/C)c2ccccc2)c2ccc(OCCN3CCCC3)cc2)cc1
inactive: DU-145 prostate 89.5% | K-562 leukemia 11.3% | MALME-3M melanoma 30% | MDA-MB-231 breast 66.7% | RXF 393 renal 54.6% | SF-268 CNS 80.3% | SF-295 CNS 60.5% | SF-539 CNS 49.7% | M14 melanoma 24.3% | HCT-15 colon 46.5% | SNB-75 CNS 79.4% | SNB-19 CNS 79% | U251 CNS 58.6% | PC-3 prostate 64.2% | SK-MEL-5 melanoma 25.4% | UACC-62 melanoma 83.4% | LOX IMVI melanoma 18.4% | SK-MEL-28 melanoma 56.2%
active: UACC-257 melanoma -3.88% | HT29 colon 9.61%

C#C[C@]1(O)CC[C@H]2[C@@H]3CC=C4c5sc(C6CCOCC6)nc5CC[C@]4(C)[C@H]3CC[C@@]21C
inactive: DU-145 prostate 97.9% | K-562 leukemia 13.2% | MALME-3M melanoma 88.8% | MDA-MB-231 breast 73.9% | SF-268 CNS 91.2% | SF-295 CNS 37.8% | SF-539 CNS 56.5% | UACC-257 melanoma 78.3% | M14 melanoma 59.8% | HCT-15 colon 36.1% | HT29 colon 44.2% | SNB-75 CNS 78.9% | SNB-19 CNS 86.1% | U251 CNS 57.6% | PC-3 prostate 63.2% | SK-MEL-5 melanoma 85.2% | UACC-62 melanoma 64.7% | LOX IMVI melanoma 65.8% | SK-MEL-28 melanoma 56.5%
active: RXF 393 renal 4.95%

COc1cc(/C=N/Nc2ccnc3cc(Cl)ccc23)cc(OC)c1O
active: DU-145 prostate -24.6% | K-562 leukemia -54.8% | MALME-3M melanoma -88.3% | MDA-MB-231 breast -74.6% | RXF 393 renal -86.8% | SF-268 CNS -37.3% | SF-295 CNS -80.3% | SF-539 CNS -85% | M14 melanoma -90.1% | HCT-15 colon -58.9% | HT29 colon 8.25% | SNB-75 CNS -81.5% | SNB-19 CNS -24.5% | U251 CNS -87.1% | PC-3 prostate -61.1% | SK-MEL-5 melanoma -92.7% | LOX IMVI melanoma -96.2%
inactive: UACC-257 melanoma 112% | UACC-62 melanoma 101% | SK-MEL-28 melanoma 98.4%

C#C[C@]1(O)CC[C@H]2[C@@H]3CC=C4c5sc(C6CC6)nc5CC[C@]4(C)[C@H]3CC[C@@]21C
inactive: DU-145 prostate 92.3% | K-562 leukemia 35.3% | MALME-3M melanoma 107% | MDA-MB-231 breast 91.3% | SF-268 CNS 86.5% | SF-295 CNS 43.7% | SF-539 CNS 66.4% | UACC-257 melanoma 78.9% | M14 melanoma 77.9% | HCT-15 colon 50.4% | HT29 colon 70.2% | SNB-75 CNS 94.8% | SNB-19 CNS 90% | U251 CNS 66.3% | PC-3 prostate 67.2% | SK-MEL-5 melanoma 93.5% | UACC-62 melanoma 67.7% | LOX IMVI melanoma 62.6% | SK-MEL-28 melanoma 69.3%
active: RXF 393 renal 5.22%

C#CCOc1ccc(C(Nc2ccc(OC)cc2)c2nnnn2C2CCCCC2)cc1 (stereo not given)
inactive: DU-145 prostate 109% | K-562 leukemia 94.4% | MALME-3M melanoma 98.5% | MDA-MB-231 breast 86.6% | RXF 393 renal 114% | SF-268 CNS 102% | SF-295 CNS 100% | SF-539 CNS 104% | UACC-257 melanoma 102% | M14 melanoma 97.2% | HCT-15 colon 97.1% | HT29 colon 101% | SNB-75 CNS 92.6% | SNB-19 CNS 93.3% | U251 CNS 89.9% | PC-3 prostate 93.8% | SK-MEL-5 melanoma 100% | UACC-62 melanoma 73.4% | LOX IMVI melanoma 89.2% | SK-MEL-28 melanoma 109%

Cc1ccc(Cc2cnc(NC(=O)/C(C#N)=C/c3ccc(-c4ccc(Cl)cc4)o3)s2)cc1
inactive: DU-145 prostate 84% | K-562 leukemia 88.7% | MALME-3M melanoma 98.8% | MDA-MB-231 breast 97.4% | RXF 393 renal 61% | SF-268 CNS 95.3% | SF-295 CNS 102% | SF-539 CNS 98.4% | UACC-257 melanoma 100% | M14 melanoma 95.9% | HCT-15 colon 93.3% | HT29 colon 97.1% | SNB-75 CNS 94.9% | SNB-19 CNS 106% | U251 CNS 102% | PC-3 prostate 87.6% | SK-MEL-5 melanoma 92.4% | UACC-62 melanoma 95.4% | LOX IMVI melanoma 81.3% | SK-MEL-28 melanoma 103%

COc1cc2oc(-c3cccc(NC(=O)c4cc(NC(=O)[C@H](C)NC(=O)OC(C)(C)C)ccc4C)c3)cc(=O)c2c(OC)c1OC
inactive: DU-145 prostate 62.2% | K-562 leukemia 47.4% | MALME-3M melanoma 92.5% | MDA-MB-231 breast 65.1% | RXF 393 renal 67.7% | SF-268 CNS 79.4% | SF-295 CNS 65.5% | SF-539 CNS 79.4% | UACC-257 melanoma 118% | M14 melanoma 97.9% | HCT-15 colon 50.8% | HT29 colon 75.5% | SNB-75 CNS 102% | SNB-19 CNS 65.4% | U251 CNS 53.5% | PC-3 prostate 68.8% | SK-MEL-5 melanoma 63.2% | UACC-62 melanoma 75.4% | LOX IMVI melanoma 53.8% | SK-MEL-28 melanoma 87%

COc1ccc(NS(=O)(=O)c2ccc(-c3cnc(C4CC4)o3)cc2)cc1Cl
active: RXF 393 renal 0.101% | SNB-75 CNS -2.75%
inactive: DU-145 prostate 24.1% | K-562 leukemia 10.1% | MALME-3M melanoma 50% | MDA-MB-231 breast 41.9% | SF-268 CNS 66.1% | SF-295 CNS 10.6% | SF-539 CNS 13.3% | UACC-257 melanoma 66.9% | M14 melanoma 21.1% | HCT-15 colon 29.3% | HT29 colon 10.6% | SNB-19 CNS 43.8% | U251 CNS 36% | PC-3 prostate 25.2% | SK-MEL-5 melanoma 18.1% | UACC-62 melanoma 34.1% | LOX IMVI melanoma 39.5% | SK-MEL-28 melanoma 66.9%

Cc1nn(-c2ccc(Br)cc2)c2nc(CCl)[nH]c(=O)c12
active: LOX IMVI melanoma -9.8%
inactive: DU-145 prostate 110% | K-562 leukemia 75.6% | MALME-3M melanoma 106% | MDA-MB-231 breast 94.1% | RXF 393 renal 119% | SF-268 CNS 99.4% | SF-295 CNS 100% | SF-539 CNS 77% | UACC-257 melanoma 101% | M14 melanoma 101% | HCT-15 colon 103% | HT29 colon 104% | SNB-75 CNS 99.7% | SNB-19 CNS 97.1% | U251 CNS 98.5% | PC-3 prostate 96.4% | SK-MEL-5 melanoma 102% | UACC-62 melanoma 95.1% | SK-MEL-28 melanoma 103%

COc1ccc(Oc2ccc(C3CC(c4cc(OC)c(OC)c(OC)c4)=NN3C(C)=O)cc2)cc1 (stereo not given)
active: SK-MEL-5 melanoma 1.54%
inactive: DU-145 prostate 40.4% | K-562 leukemia 16.1% | MALME-3M melanoma 33.6% | MDA-MB-231 breast 40.6% | RXF 393 renal 17% | SF-268 CNS 38.6% | SF-295 CNS 22.5% | SF-539 CNS 46.5% | UACC-257 melanoma 40.3% | M14 melanoma 27.6% | HCT-15 colon 18.5% | HT29 colon 31.7% | SNB-75 CNS 46% | SNB-19 CNS 30.8% | U251 CNS 24.9% | PC-3 prostate 18.3% | UACC-62 melanoma 28.9% | LOX IMVI melanoma 35.8% | SK-MEL-28 melanoma 43.3%
